Drawing on paper PMC7819943, “Rice protein-binding microarrays: a tool to detect cis-acting elements near promoter regions in rice”, this text covers binding signal for 42 sequences.

Over roughly 39,000 sequences, “fluorescence intensity (a.u.)” has its median near 4,300; the highest 2% begin near 39,000. For the sample, the highest values were picked, then their nearest neighbours and some sequences at random.

The target in this assay is T1, OsSMF1 (Oryza sativa, UniProt Q6ZLB0 1-436).
T1 sequence: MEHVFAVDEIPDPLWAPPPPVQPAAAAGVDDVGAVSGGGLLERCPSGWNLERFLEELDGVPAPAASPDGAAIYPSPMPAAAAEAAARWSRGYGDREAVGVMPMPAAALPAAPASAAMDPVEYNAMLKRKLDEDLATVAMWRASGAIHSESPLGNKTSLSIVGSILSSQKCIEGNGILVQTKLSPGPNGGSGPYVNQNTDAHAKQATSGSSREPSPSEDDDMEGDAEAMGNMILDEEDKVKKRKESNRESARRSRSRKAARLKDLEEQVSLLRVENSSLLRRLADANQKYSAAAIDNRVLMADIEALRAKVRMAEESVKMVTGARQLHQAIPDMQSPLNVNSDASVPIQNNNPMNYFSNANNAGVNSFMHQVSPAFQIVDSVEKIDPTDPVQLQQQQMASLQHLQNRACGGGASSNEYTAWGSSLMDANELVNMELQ
Kind of assay: protein-binding microarray (RPBM); PBS, 2% BSA, 51.3 ng/ul salmon testes DNA, 50 uM zinc acetate, 200 nM TF, 25 C, 1 h; high values mean tight binding. Conditions: protein: recombinant; tags: N-terminal polyhistidine and DsRed monomer fusion (pET32a); chain copies: 2; label: CyDye5-dUTP incorporated in the synthesized complementary strand; 3' TTTTT single-stranded linker to array surface; dsDNA, one strand shown. In short, it runs like this:
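Polyhistidine-tagged DsRed fusions of transcription factors, joined at the N-terminus, were expressed in E. coli BL21-CodonPlus and isolated on Ni–NTA. They were incubated at 200 nM for 1 h at 25 °C on a custom Agilent array, double-stranded and BSA-blocked, in PBS with 2% BSA, salmon testes DNA and 50 µM zinc acetate. The binding signal is per-feature fluorescence intensity (arbitrary units) read on an Axon 4000B scanner after washing.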
As for “CCTCCATCTATGTCCTGCTGTCCAACATCTACGCGGATGCCGGAGTCACCTAGTGCAG”, the binding signal was 3820 fluorescence intensity (a.u.).

On to “TGACCGGCGCAGCTCGCGCCACGTCACCCGCACGCGCCGCCGGAGTCACCTAGTGCAG”, for which the binding signal was 8600 fluorescence intensity (a.u.).

Regarding “TTCTCTCCGTCTTCCTCCAGCACTGAATTTGTCGCTGGCGCGGAGTCACCTAGTGCAG”, the binding signal is 64900 fluorescence intensity (a.u.).

As to “TTCTCCTCGGCCTCCATGTGCACGTCCATGTGGCGCATGGCGGAGTCACCTAGTGCAG”, the binding signal was 4220 fluorescence intensity (a.u.).

On to “CGTGCACGTGTTCACCGGAGGTGCTCGTCAGCAAAGCAGGCGGAGTCACCTAGTGCAG”, for which the binding signal is 6000 fluorescence intensity (a.u.).

“CTCTCTCCTCGTCTTCCTCGCGCTGACTCTTCTCCTCCTCCGGAGTCACCTAGTGCAG”: the binding signal was 3180 fluorescence intensity (a.u.).

Consider “ACGTTCCACTCGCGCGCCTCCACGTCAGCACCCACTGTGGCGGAGTCACCTAGTGCAG”, for which the binding signal is 42300 fluorescence intensity (a.u.).

Turning to “ATGGCGCGCCGCCACGTCACCCCGACTCGCCACGTCAGCACGGAGTCACCTAGTGCAG”, the binding signal is 65500 fluorescence intensity (a.u.).

In the case of “GCTAGCACTCGCCTCCCTCTGCGCCCACGCCACGCTGTGGCGGAGTCACCTAGTGCAG”, the binding signal is 4110 fluorescence intensity (a.u.).

Regarding “AATTCCTCTCTCTCTCTCCCCTCCCATGGCGTCACTGTCGCGGAGTCACCTAGTGCAG”, the binding signal is 6120 fluorescence intensity (a.u.).

As to “GACGCATGCACGCCGCCACGTCGCGCGCCATGGCCACCCCCGGAGTCACCTAGTGCAG”, the binding signal is 9700 fluorescence intensity (a.u.).

For “TTCACTCGAGGAGGCGGCGGAGGCAGTCCACGTCAGCAACCGGAGTCACCTAGTGCAG”, the binding signal was 39000 fluorescence intensity (a.u.).

Consider “CTTCACCGGCGGCGAGGAGCACGTCACCGGCGGCGAGCACCGGAGTCACCTAGTGCAG”, for which the binding signal was 4120 fluorescence intensity (a.u.).

As for “GCCTGTAGCCTGGTGGTTACAAGAGCCTCAGTAGCACCTGCGGAGTCACCTAGTGCAG”, the binding signal was 3250 fluorescence intensity (a.u.).

For the sequence “CAACGGCTATGAGCTGTCACACACTCACAGTAGTACTCCGCGGAGTCACCTAGTGCAG”, the binding signal was 3850 fluorescence intensity (a.u.).

Consider “ATAAATAGAATGCTGACTGGACTGCCACGCGTACGCCATGCGGAGTCACCTAGTGCAG”, for which the binding signal was 22000 fluorescence intensity (a.u.).

For “ACGTGCTCAGTCATCATCCTCATGGCCGTTCCTTGCCGAACGGAGTCACCTAGTGCAG”, the binding signal is 6930 fluorescence intensity (a.u.).

Consider “TCTGTACCAAACTCAATTTTAGAATTCAGAGATCCAATAACGGAGTCACCTAGTGCAG”, for which the binding signal was 40000 fluorescence intensity (a.u.).

As to “TCAAAGGGTTTCATAAATTTTATGTATATTTTACAAGATTCGGAGTCACCTAGTGCAG”, the binding signal was 5540 fluorescence intensity (a.u.).

Consider “GATAAATATAGGAATGTTTATAATACTAAATTAATTTAATCGGAGTCACCTAGTGCAG”, for which the binding signal is 28300 fluorescence intensity (a.u.).

For the sequence “CAGAAGGATATATGTTTTATAATTTATTCAAATACTAGATCGGAGTCACCTAGTGCAG”, the binding signal is 41400 fluorescence intensity (a.u.).

For the sequence “GTAATAATAGATTATATTCAATTAATTAATTATTTATTATCGGAGTCACCTAGTGCAG”, the binding signal is 17400 fluorescence intensity (a.u.).

As for “TGATCAAAGGGTTTTACTAAAGGAGTTATGGTCTAATTTTCGGAGTCACCTAGTGCAG”, the binding signal is 64900 fluorescence intensity (a.u.).

As to “GAGGACAGATCAAATGATTTTAATGACGAAACATGTGCTTCGGAGTCACCTAGTGCAG”, the binding signal was 4096 fluorescence intensity (a.u.).

“GCTTTGGAACTCCTTTAGATTATAATCCAACTCAATTCAACGGAGTCACCTAGTGCAG”: the binding signal is 4590 fluorescence intensity (a.u.).

In the case of “ATTTTGGTCAAATTTAAACTAATCTAAGTTTGACTAATTTCGGAGTCACCTAGTGCAG”, the binding signal was 8280 fluorescence intensity (a.u.).

Turning to “CAATTCCGACGAAATCCGGTCGGATTTCACGAAATTTCGACGGAGTCACCTAGTGCAG”, the binding signal is 20600 fluorescence intensity (a.u.).

In the case of “CGATTTACTTCAAATTTTAGAGGATCAGATCCGACGAAATCGGAGTCACCTAGTGCAG”, the binding signal is 42900 fluorescence intensity (a.u.).

For the sequence “TTCATAAAACTCCACCTGATCCGAATTACTCTACCAATAACGGAGTCACCTAGTGCAG”, the binding signal was 4490 fluorescence intensity (a.u.).

For “CGAATTTGCTACCCCATTTCACAAATCAAAAGTGCAAAGCCGGAGTCACCTAGTGCAG”, the binding signal is 29200 fluorescence intensity (a.u.).

Consider “CACAGTCGACGACACCCTCCATCTCCGTCCCTCCCACTCCCGGAGTCACCTAGTGCAG”, for which the binding signal is 7160 fluorescence intensity (a.u.).

For “ACGGGCCGTGCTTGGGCCAGCGGCTCGGCACGTGGGCCGGCGGAGTCACCTAGTGCAG”, the binding signal is 3480 fluorescence intensity (a.u.).

On to “GAATCAGTAAATAAAGCGCTAGGTTTAATGATGTCATGGACGGAGTCACCTAGTGCAG”, for which the binding signal is 6840 fluorescence intensity (a.u.).

For “ATTAACAATTCAATGGTTCTTGATGTGTTCTACTTAACCTCGGAGTCACCTAGTGCAG”, the binding signal was 3260 fluorescence intensity (a.u.).

For the sequence “AAGATAAATGGTTAAACCTTATATGTGAAACCAGAGAAAACGGAGTCACCTAGTGCAG”, the binding signal is 21100 fluorescence intensity (a.u.).

As to “CCTTCTTAACAGTCTGTGAAGCTCTGCCATCTCACCGTCTCGGAGTCACCTAGTGCAG”, the binding signal is 3820 fluorescence intensity (a.u.).

Turning to “CTTCGGCCTTAGCTCCAAATCCGATGTAAATTTACCAAATCGGAGTCACCTAGTGCAG”, the binding signal is 61700 fluorescence intensity (a.u.).

Consider “TTCGGCGCAAATTTCTAATCATGATGTAATATAATTAGCTCGGAGTCACCTAGTGCAG”, for which the binding signal is 3270 fluorescence intensity (a.u.).

“CTCCAAATTAGTATCCAAACATCCGATGTGACATGGACTTCGGAGTCACCTAGTGCAG”: the binding signal was 4370 fluorescence intensity (a.u.).

For “TTTCCAATCACGTATTCCGGACAAAGGCCTAAACCTGCTCCGGAGTCACCTAGTGCAG”, the binding signal was 35800 fluorescence intensity (a.u.).

Consider “ACCAAAATTCTCATATCTCTCAACTAAACAAAACTCTTAACGGAGTCACCTAGTGCAG”, for which the binding signal was 3300 fluorescence intensity (a.u.).

For “ACCCACGCACTCACTGACGATGCAATGCGGCCATATGCTACGGAGTCACCTAGTGCAG”, the binding signal was 3240 fluorescence intensity (a.u.).
